Results taken from PubChem BioAssay (NCATS).
Inconclusive results are not listed. The source made the active and inactive calls. Calls come from the whole dose curve; as a rule, active = well fitted curve in the direction sought with a large enough effect; inconclusive = small, poorly fitted or top-dose-only effect, or another doubt; inactive = no such curve, though single readings can be large; an effect the other way counts as inactive or inconclusive.

Tests used:
NIH3T3 = experiment: qHTS assay to identify novel small-molecules to repurpose for Merkel cell carcinoma treatment (AID 1296009); settings: MCC and control cell lines, CellTiter-Glo viability, 72 h; series mostly up to 44.8 µM; note: nearly all actives have a fitted effect of over 60% in size
Outline: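 Cell viability, measured as CellTiter-Glo luminescence, was normalized between DMSO and no-cell wells. The cells had been exposed to 8- or 11-point compound dilutions for 72 hr at 37 degree celsius.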

C33A = experiment: Primary qHTS to identify gynecologic anti-cancer compounds using libraries of approved drugs and bioactive compounds (AID 1345084); settings: Gynecologic cancer cell panel viability, ATPlite luminescence, 48 h; series mostly up to 57.5 µM; note: nearly all actives have a fitted effect of over 55% in size
Outline: (§1)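 In this quantitative HTS, cell killing is estimated from loss of ATP-dependent luciferase light. Cells see five compound concentrations over a 48 h exposure.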

CAOV3 = experiment: as above; settings: Gynecologic cancer cell panel viability, ATPlite luminescence, 48 h; series mostly up to 57.5 µM
Outline: as §1

CASKI = experiment: as above; settings: Gynecologic cancer cell panel viability, ATPlite luminescence, 48 h; series mostly up to 57.5 µM
Outline: as §1

Es-2 = experiment: as above; settings: Gynecologic cancer cell panel viability, ATPlite luminescence, 48 h; series mostly up to 57.5 µM
Outline: as §1

HeLa = experiment: as above; settings: Gynecologic cancer cell panel viability, ATPlite luminescence, 48 h; series mostly up to 57.5 µM
Outline: as §1

Hek293T = experiment: as above; settings: Gynecologic cancer cell panel viability, ATPlite luminescence, 48 h, control line for the selectivity index; series mostly up to 57.5 µM
Outline: as §1

JEG-3 = experiment: as above; settings: Gynecologic cancer cell panel viability, ATPlite luminescence, 48 h; series mostly up to 57.5 µM
Outline: as §1

OV90 = experiment: as above; settings: Gynecologic cancer cell panel viability, ATPlite luminescence, 48 h; series mostly up to 57.5 µM
Outline: as §1

Measured: Potency

Nc1nc2c(nc(Br)n2[C@@H]2O[C@@H]3COP(=O)(O)O[C@H]3[C@H]2O)c(=O)[nH]1
inactive: all assays above

CC(=O)C1=C(O)C=C2Oc3c(C(C)=O)c(O)c(C)c(O)c3[C@]2(C)C1=O
inactive: all assays above

C=C(C(=O)OC)[C@@H]1CC=C2C=CC(=O)[C@H](C)[C@@]2(C)C1
inactive: all assays above

C1=Cc2ccccc2C(=C2CCN(CCCCc3nn[nH]n3)CC2)c2ccccc21
inactive: all assays above

Cc1cc(C)c(S(=O)(=O)n2cc(C)cc2C)c(C)c1
inactive: all assays above

O=C(/C=C/c1ccccc1O)O[C@@H]1O[C@H](CO)[C@@H](O)[C@H](O)[C@H]1O
inactive: all assays above

CCOc1ccc(CCNC(=O)c2cc3sc(Cl)cc3n2C)cc1OCC
inactive: all assays above

C/C=C(\C)C(=O)OC1C=C(C)CC(OC(=O)c2ccc(O)cc2)C2C1(C)CCC2(O)C(C)C (stereo unspecified)
inactive: all assays above

CCCN1CCC=C(c2cc(-c3ccc(C)cc3)no2)C1
inactive: all assays above

Fc1ccc2c(CCNCc3cccc(OCC(F)(F)C(F)F)c3)c[nH]c2c1
inactive: all assays above

C=C1CCC2C(C)(C(=O)O)CCCC2(C)C1CCC1=CCOC1=O (stereo unspecified)
inactive: all assays above

CN1CCN(C2=Nc3ccccc3Nc3ccc(OS(=O)(=O)C(F)(F)F)cc32)CC1
inactive: all assays above

C=C1C(=O)OC2C1CCC1(C)C(O)CC=C(C)C21 (stereo unspecified)
inactive: all assays above

CC(C)(O)C1CC(=O)C2(C)C(CCC3(C)C(c4ccoc4)OC(=O)C4OC432)C12CCC(=O)OC2 (stereo unspecified)
not listed: JEG-3
inactive: all other assays above

CCc1c(Cl)c(O)c(Cl)c(O)c1C(=O)O[C@H]1[C@H](O)[C@H](OC)[C@H](OC/C2=C\C=C\C[C@H](O)/C(C)=C\[C@H](CC)[C@@H](O[C@@H]3OC(C)(C)[C@@H](OC(=O)C(C)C)[C@H](O)[C@@H]3O)/C(C)=C/C(C)=C/C[C@@H]([C@@H](C)O)OC2=O)O[C@@H]1C
inactive: all assays above

CC(C)c1c(O)ccc2c1CC[C@H]1C(C)(C)CCC[C@]21C
inactive: all assays above

Cn1cc(C2=C(c3coc4ccccc34)C(=O)NC2=O)c2cc(Br)ccc21
not listed: JEG-3
inactive: all other assays above

O=C(NCC1(N2CCN(c3ccccc3)CC2)CCOCC1)c1cccnc1Sc1ccccc1
inactive: all assays above

COc1ccccc1N1CCN(c2ncnc3n[nH]c(Br)c23)CC1
not listed: HeLa
inactive: all other assays above

Cc1cc(C(=O)Cn2cc(C#N)ccc2=O)c(C)n1Cc1ccccc1
not listed: Hek293T
inactive: all other assays above
